# Measured values as given in the supplement of paper PMC4166925.
# ± gives the standard deviation of the averaged measurements. Over roughly 33,000 sequences, “E-score (dimensionless, -0.5 to 0.5)” has its median near -0.049; the highest 2% begin near 0.37. The full list was thinned out, with the highest values kept by preference.
# Tested on: T1, PmTbr T-box DNA-binding domain (GST fusion)
# T1 sequence: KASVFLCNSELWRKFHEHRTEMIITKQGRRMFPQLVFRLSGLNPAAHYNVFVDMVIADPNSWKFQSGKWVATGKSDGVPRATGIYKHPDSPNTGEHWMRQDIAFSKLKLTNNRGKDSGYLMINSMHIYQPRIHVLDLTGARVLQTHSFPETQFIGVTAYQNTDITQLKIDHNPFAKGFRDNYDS
# Assay: PBM E-score of 8-mer (E-score (dimensionless, -0.5 to 0.5)); Tbr is Tbrain of the sea star Patiria miniata (Pm) or the sea urchin Strongylocentrotus purpuratus (Sp); higher = stronger binding preference
# Details: the construct has about 5 more residues each side
# Procedure, shortened: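 Universal Agilent oligonucleotide arrays, made double-stranded by primer extension, were incubated with 200 nM GST-fused Tbr T-box DNA-binding domain in PBS (pH 7.5). The protein was expressed in BL21 E. coli at 20 °C and purified by glutathione affinity chromatography. After scanning and quantification, the Universal PBM Analysis Suite assigned an enrichment E-score to each ungapped 8-mer, averaged over duplicate arrays.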
row,Sequence,PBM E-score of 8-mer
1,AGCAACAC,0.383 ± 0.0078
2,CGTCAACA,0.311 ± 0.036
3,ACGCGAAC,0.203 ± 0.043
4,GTCACCTA,0.4173 ± 0.0026
5,GTCACATA,0.263 ± 0.0064
6,AGGCGTCA,0.4194 ± 0.0035
7,CCGGAGAA,-0.00469 ± 0.1
8,AGTGACTA,0.115 ± 0.011
9,ACTTCACG,0.262 ± 0.038
10,CCGCCCCA,-0.155 ± 0.064
11,CAAAGGTA,-0.133 ± 0.035
12,CAGTGTCA,0.31 ± 0.017
13,CAGGTGGC,0.364 ± 0.018
14,TGCGAGAA,0.3906 ± 0.0012
15,CACACTGC,0.168 ± 0.039
16,AAGTGAAA,0.154 ± 0.056
17,ACAAGAGG,-0.108 ± 0.048
18,AATGCGCA,-0.0568 ± 0.095
19,CAGTGACG,0.134 ± 0.011
20,GTCAAAAA,0.0926 ± 0.056
21,ATTCGCAC,0.4784 ± 0.002
22,ACACCTAG,0.462 ± 0.0066
23,AACACGTG,0.38 ± 0.016
24,CTCGCATC,0.176 ± 0.033
25,AGCAACAA,0.0934 ± 0.021

row,Sequence,PBM E-score of 8-mer
1,GTGTTATA,0.426 ± 0.013
2,ACTAACAG,0.216 ± 0.045
3,AGCGTGTC,0.174 ± 0.034
4,AGTTGTCA,0.4064 ± 0.0017
5,CACACTTA,0.4445 ± 0.0038
6,ACGTGTGG,0.362 ± 0.017
7,CACACTCA,0.3814 ± 0.0034
8,ACTTTTTC,0.124 ± 0.02
9,ACATTAGG,0.0856 ± 0.037
10,ACGCTAGT,0.036 ± 0.023
11,CTGACAAC,0.257 ± 0.012
12,CTTTCGGA,-0.0447 ± 0.021
13,GGCGACCC,-0.0415 ± 0.017
14,TGTTAACA,0.38 ± 0.0039
15,GAGCACCA,-0.0664 ± 0.018
16,CAGGCACC,-0.0396 ± 0.032
17,CAGTGTCG,0.289 ± 0.0095
18,TCTGACAA,0.112 ± 0.048
19,AATCGCTG,-0.0604 ± 0.024
20,AGTGTTGA,0.395 ± 0.022
21,CACATCAG,0.162 ± 0.035
22,CAGGTGAC,0.4485 ± 0.0027
23,ACAGATAC,-0.0952 ± 0.059
24,AGAGCCAC,-0.0799 ± 0.014
25,AAGCGATG,-0.00845 ± 0.0036

row,Sequence,PBM E-score of 8-mer
1,GTGACAAC,0.4452 ± 0.0036
2,CGTTCACA,0.406 ± 0.012
3,CCGCTGAA,-0.279 ± 0.04
4,ACGTGCCA,0.367 ± 0.031
5,ACACATCA,0.299 ± 0.017
6,CGCACCAA,0.251 ± 0.04
7,CCACAACA,0.203 ± 0.049
8,CCTGTTGA,0.091 ± 0.045
9,ATAAGTGG,0.124 ± 0.042
10,CTTTATGA,-0.00777 ± 0.018
11,AGCGTGAT,0.207 ± 0.025
12,GGTGACGA,0.429 ± 0.013
13,AGGCGTTC,0.0817 ± 0.053
14,TATGATAA,-0.0124 ± 0.036
15,AAGAATGT,-0.0657 ± 0.011
16,GAAGTGAA,0.219 ± 0.011
17,CACAGCCG,-0.0675 ± 0.11
18,CCTCTTAG,-0.103 ± 0.0023
19,CGCTTCAA,0.0949 ± 0.078
20,AATAACAC,0.339 ± 0.052
21,CATACAGG,-0.17 ± 0.0088
22,ACTCACAC,0.4612 ± 0.00083
23,GACTCGAC,0.0517 ± 0.016
24,CCCAAACG,-0.119 ± 0.045
25,ATTGGGTC,-0.0189 ± 0.031

row,Sequence,PBM E-score of 8-mer
1,ACCACCCC,0.191 ± 0.072
2,CCTGACAC,0.435 ± 0.0077
3,ACACTCTG,0.2899 ± 0.00065
4,GATTTTGC,0.189 ± 0.061
5,ATTAGGTC,-0.153 ± 0.013
6,GAGCGCAC,-0.0637 ± 0.099
7,AAGTGAGG,0.2407 ± 0.0011
8,CATTCACG,0.229 ± 0.041
9,GGCGTGCA,-0.00275 ± 0.035
10,GGTGCAAC,0.299 ± 0.033
11,GGTGCCAA,0.454 ± 0.006
12,GCGAGAAC,0.375 ± 0.01
13,GTTGTTGA,0.245 ± 0.029
14,AAAAGGTG,0.442 ± 0.012
15,AAGGTGGC,0.383 ± 0.021
16,GGTTCGCA,0.334 ± 0.02
17,CCACACAA,0.0617 ± 0.024
18,AGATAAAT,-0.223 ± 0.057
19,CCGGTGTA,0.0868 ± 0.027
20,AAACCTGA,0.0859 ± 0.12
21,AGACCTTC,-0.269 ± 0.022
22,AAACGTTG,-0.22 ± 0.042
23,CGTGTTAG,0.354 ± 0.01
24,ATATGGCC,-0.235 ± 0.066
25,CGAGGCCC,-0.297 ± 0.064

row,Sequence,PBM E-score of 8-mer
1,ACGGAAAT,-0.189 ± 0.071
2,TGGCACCA,0.377 ± 0.0055
3,ACGGTGAG,0.12 ± 0.014
4,AGCCGACA,0.165 ± 0.007
5,AATTACCG,0.0948 ± 0.036
6,CGTTCAAG,-0.177 ± 0.028
7,ACACCACC,0.405 ± 0.0043
8,AACCTTAG,-0.0923 ± 0.0088
9,GTGTATCA,-0.00951 ± 0.055
10,TACTTTCA,0.0461 ± 0.077
11,CATTGCCG,0.0765 ± 0.039
12,CAGTGGTA,-0.0733 ± 0.022
13,AGGAGATG,-0.0689 ± 0.011
14,AACCTGGC,0.195 ± 0.038
15,ACACATTA,0.264 ± 0.008
16,CACCTTAG,0.4473 ± 0.0023
17,GAAGGTGC,0.439 ± 0.012
18,ACTAGGTA,-0.23 ± 0.039
19,CGCCTAAG,0.0221 ± 0.02
20,AGTTCTTC,-0.293 ± 0.02
21,AGTGCTAA,0.421 ± 0.012
22,AGATAGTC,-0.0975 ± 0.03
23,CTCTTCTA,-0.215 ± 0.1
24,ATGACGAA,-0.065 ± 0.04
25,CGATCTTA,-0.0203 ± 0.061

row,Sequence,PBM E-score of 8-mer
1,AAGATGGA,-0.228 ± 0.058
2,CGGCAGAG,0.00638 ± 0.076
3,CAGAAGCG,0.103 ± 0.04
4,AATTGGGA,-0.0137 ± 0.033
5,ACCACGTG,0.169 ± 0.053
6,AGTTGTTA,0.388 ± 0.011
7,ATACTTAA,-0.187 ± 0.096
8,GACAGGAA,0.08894 ± 0.00038
9,CGCGAAAG,0.3697 ± 0.0008
10,ATGCTAAC,0.0631 ± 0.061
11,GGACGCAC,-0.0479 ± 0.052
12,ACCCCAGT,-0.138 ± 0.1
13,ACAGGTTA,0.252 ± 0.022
14,ATTATCAG,-0.0355 ± 0.028
15,ACGGTGAC,0.285 ± 0.0079
16,CCAGGTCC,-0.114 ± 0.039
17,AAGCGCGG,0.0485 ± 0.038
18,CTAGTCCC,-0.132 ± 0.064
19,AGTGAGAC,0.251 ± 0.023
20,AGTGCTAC,0.276 ± 0.031
21,ACGTGTTC,0.2198 ± 0.001
22,GGGTGACA,0.4543 ± 0.0023
23,GCCGACAA,0.116 ± 0.04
24,ACTCACCG,-0.0077 ± 0.1
25,CATTTTGC,-0.00766 ± 0.017

row,Sequence,PBM E-score of 8-mer
1,ACTGTCAC,0.392 ± 0.018
2,AATTCATA,-0.105 ± 0.05
3,GGCACCTA,0.412 ± 0.006
4,AGTCGAGG,0.0125 ± 0.11
5,AGGGGAGG,-0.223 ± 0.07
6,CAATCTAC,-0.0883 ± 0.0018
7,AAAGGTAA,-0.21 ± 0.041
8,AAGGGGGG,-0.444 ± 0.023
9,CCGTGAAC,0.257 ± 0.04
10,GGAAACCA,-0.1389 ± 0.00081
11,GATAACAA,0.212 ± 0.042
12,CTTAACAC,0.434 ± 0.013
13,ATATTCTC,-0.0331 ± 0.008
14,CCACATTA,0.126 ± 0.0023
15,CCGCTAGA,0.0332 ± 0.029
16,CTGAAACC,-0.0317 ± 0.0024
17,ACAGCTAC,0.115 ± 0.032
18,CTTGCACA,0.148 ± 0.026
19,ACACATCC,0.3871 ± 0.0015
20,AGGTGATG,0.4179 ± 0.0014
21,AACCTACC,-0.0696 ± 0.071
22,ACCCCCTG,0.0477 ± 0.028
